# Data from PubChem BioAssay (NCI).
# This is part of a sample that, as a whole, favours compounds with a hit. Of some 83,000 tested, about 20% had one in any assay.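 Method: cells in 96-well plates; compound added at one concentration; 48 h incubation; percent growth measured; values under 10 scored active.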 Unmarked numbers belong to inactive results. Calls of active or inactive are those of the source.
# System: HL-60(TB) leukemia
# Assay: NCI-60 one-dose screen, 48 h (100 = growth as untreated, 0 = no growth, -100 = all killed)
# Settings: 10 µM unless noted
row,SMILES,growth
1,Nc1ncc(-c2ccc3ncnc(N4CCc5ccc(Cl)cc54)c3c2)cc1C(F)(F)F,22.9%
2,CCCCCCCCCCCCCCn1c2ccccc2c2c3c(c4c5cc(OC)ccc5oc4c21)C(=O)NC3=O,115%
3,CCn1cnc2c1c(=O)[nH]c(=O)n2CC1CCC(CNS(=O)(=O)c2ccc(OC3CCOCC3)c(F)c2)CC1 (stereo not drawn),13.2%
4,Brc1cccc(-n2ncc3c(Nc4ccc(-c5nnc(-c6ccccc6)o5)cc4)ncnc32)c1,122%
5,C(CCCSC1=NCCN1)CCSC1=NCCN1,76.2%
6,O=S(=O)(NCCNc1nccc(-c2c(-c3cccc(O)c3)nc3occn23)n1)c1ccc(Cl)cc1,76.4%
7,COc1ccc2c(c1)c(-c1noc(C(=O)c3cn(C)c4ncc(Br)cc34)n1)cn2C,98.2%
8,CCn1c(C)nc2cc(C(N)=O)ccc21,79.7%
9,Cc1nc2c(c(=O)[nH]1)OCN(Cc1ccccc1)C2,96.5%
10,O=S(=O)(NCCCNc1cc(-c2cn(-c3ccccc3)nc2-c2cccc(O)c2)ccn1)c1ccc(Br)cc1,-13.1% (active)
11,CN(C)CCOc1cccc(NC2=C(Cl)C(=O)C(Nc3cccc(OCCN(C)C)c3)=C(Cl)C2=O)c1,-51% (active)
12,Cc1c(O)c(=O)n(-c2ccccc2)n1C,119%
13,N#C/C(=C1\SC(=O)CN1c1ccccc1)c1nc2ccccc2s1,92.8%
14,Fc1ccccc1Nc1n[nH]c(=S)s1,112%
15,Cc1ccc(S(=O)(=O)c2nc(-c3ccccc3)oc2SCC(N)=O)cc1,65.3%
16,Cc1ccncc1C(N)=O,-80.7% (active)
17,CC(C)(C)c1ccc(C(=O)N/N=C/c2ccc(O)cc2O)cc1,5.19% (active)

row,SMILES,growth
1,Nc1c(-c2nc3ccccc3c(=O)[nH]2)nnn1-c1ccc(Cl)cc1,94%
2,COc1ccc(C(=O)n2nc(-c3ccccc3)nc2N)cc1OC,80%
3,CN=C(N)N/N=C(\C)c1ccc2c(c1)Cc1cc(/C(C)=N/NC(N)=NC)ccc1-2,-23.2% (active)
4,Nc1c(Cl)cc(/C=C2\C=Cc3ccccc32)cc1Cl,104%
5,Clc1ccc(-c2nnc(-c3cccc4ccccc34)o2)cc1,112%
6,O=c1cc2oc3cc(O)c(O)cc3c(-c3ccccc3O)c-2cc1O,103%
7,COc1nc2c(c(=O)[nH]1)C(c1ccc(Oc3ccnc4cc(Cl)ccc34)c(OC)c1)C=C(c1cc(OC)c(OC)c(OC)c1)N2 (stereo not drawn),97.9%
8,C=CCOc1ccc(/C=C2\SC(=S)N(CCc3ccc(O)cc3)C2=O)cc1,38.9%
9,CCOC(=O)NCCCC(=O)NCCc1ccccc1,102%
10,O=S(=O)(NCCCNc1nccc(-c2c(-c3ccccc3)nc3sccn23)n1)c1ccc(F)cc1,22.5%
11,O=[N+]([O-])c1cccc(C2c3ccccc3Oc3ccccc32)c1,99%
12,Cc1ccc(O)c(C(=O)c2ccccc2Cl)c1,112%
13,CCOC(=O)Nc1ccc2nc(-c3cscn3)[nH]c2c1,18.7%
14,CC(=O)OCCO,105%
15,COc1cc(OCc2cccc(-c3ccccc3)c2C)cc(OC)c1CN1CCCCC1C(=O)NCCOCCOCCN (stereo not drawn),-42.4% (active)
16,COc1ccc2[nH]cc(C3(c4c[nH]c5ccc(OC)cc45)C(=O)Nc4ccc(F)cc43)c2c1,-40.3% (active)
